Here are results for six compounds from PubChem BioAssay (Tox21).

Values without a mark were called inactive. Results filed as inconclusive are left out. Active and inactive are the calls of the source. Unless noted, calls come from the whole dose curve; as a rule, active = well fitted curve in the direction sought with a large enough effect in the repeat runs; inconclusive = weak or mixed curves; inactive = no such curve, though single readings can be large; an effect the other way counts as inactive or inconclusive.

A short description of test [1]: qHTS assay to identify small molecule agonists of the androgen receptor (AR) signaling pathway in the presence of an antagonist - cell viability counter screen (AID 1259379).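 Note: MDA-kb2 human breast cancer cells carrying an MMTV luciferase reporter; series mostly up to about 92 µM; nearly all actives have a fitted effect of over 25% in size.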 Summed up: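 In MDA-kb2 cells (human breast carcinoma, MMTV-luciferase), compounds at 15 concentrations plus 3.0uM nilutamide; 16 hr, 37C, 0% CO2; CellTiter-Fluor fluorescence read for viability.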

A short description of test [2]: qHTS assay to identify small molecule agonists of the estrogen receptor beta (ER-beta) signaling pathway - cell viability counter screen (AID 1259380). Note: nearly all actives have a fitted effect of over 30% in size. Note: potency is the fitted concentration of half-maximal effect. In a few lines:
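Viability of ER-beta-UAS-bla HEK293T cells was determined by CellTiter-Glo luminescence following 16 hr treatment with test compounds at 37C.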

The target of test [3] is Androgen receptor (Homo sapiens) (UniProt P10275). The test can be described thus: qHTS assay to identify small molecule agonists of the androgen receptor (AR) signaling pathway in the presence of an antagonist (AID 1259381; calls by dose curve; note: nearly all actives have a fitted effect of over 15% in size). Summed up: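 Here, 15-concentration compound series were pin-transferred onto MDA-kb2 MMTV-luciferase cells already dosed with nilutamide (3.0uM final). After 16hr at 37C, ONE-Glo was added and luminescence read 30min later at room temperature.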
Chain of Androgen receptor (Homo sapiens) (P10275 whole entry, looked up): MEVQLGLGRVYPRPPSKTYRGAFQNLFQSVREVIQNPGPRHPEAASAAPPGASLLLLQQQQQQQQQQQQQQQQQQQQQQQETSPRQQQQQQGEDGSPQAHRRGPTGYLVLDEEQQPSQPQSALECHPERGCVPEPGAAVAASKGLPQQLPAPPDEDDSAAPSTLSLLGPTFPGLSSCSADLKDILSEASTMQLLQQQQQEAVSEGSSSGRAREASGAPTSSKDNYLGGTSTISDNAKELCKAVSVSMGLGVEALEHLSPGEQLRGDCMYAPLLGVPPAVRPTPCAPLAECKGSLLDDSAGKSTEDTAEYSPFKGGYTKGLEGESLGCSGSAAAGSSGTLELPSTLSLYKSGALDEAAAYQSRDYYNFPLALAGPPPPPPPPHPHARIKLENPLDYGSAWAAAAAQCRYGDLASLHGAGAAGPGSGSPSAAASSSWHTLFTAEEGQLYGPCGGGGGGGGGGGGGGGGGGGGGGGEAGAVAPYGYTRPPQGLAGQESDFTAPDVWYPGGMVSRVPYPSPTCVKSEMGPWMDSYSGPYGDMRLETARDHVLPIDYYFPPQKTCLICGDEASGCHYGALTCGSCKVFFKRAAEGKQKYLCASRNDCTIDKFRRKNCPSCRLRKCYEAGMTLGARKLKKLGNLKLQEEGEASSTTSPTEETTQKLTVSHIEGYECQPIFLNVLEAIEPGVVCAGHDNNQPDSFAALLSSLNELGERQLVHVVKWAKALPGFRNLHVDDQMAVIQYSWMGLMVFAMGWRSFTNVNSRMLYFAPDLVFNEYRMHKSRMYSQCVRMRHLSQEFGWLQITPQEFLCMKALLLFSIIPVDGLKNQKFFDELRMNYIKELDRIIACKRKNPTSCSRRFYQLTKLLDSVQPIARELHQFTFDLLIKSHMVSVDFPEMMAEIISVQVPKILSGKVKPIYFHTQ

The nature of test [4]: qHTS assay to identify small molecule antagonists of the estrogen receptor beta (ER-beta) signaling pathway - cell viability counter screen (AID 1259382).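 Note: HEK293T cells carrying ER-beta-UAS-bla reporter stimulated with estradiol; series mostly up to about 92 µM; nearly all actives have a fitted effect of over 55% in size.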 Summed up: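 Tox21 10K library tested in qHTS format on ER-beta-bla HEK293T cells stimulated with 1nM E2; 16 hr treatment at 37C. Same-well CellTiter-Glo luminescence served as the cell viability measure.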
Test [5] can be described thus: qHTS assay to identify small molecule agonists or antagonists of the thyroid stimulating hormone receptor (TSHR) signaling pathway - wild type cell line counter screen (AID 1259384; calls by dose curve). In a few lines: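 Wild-type Hek293 cells, 800/well, 18 h at 37C, then compound with Ro20-1724 for 30 min RT. cAMP by HTRF (cAMP-d2/anti-cAMP cryptate), 1 h RT, fluorescence read. 15 concentrations, triplicates.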

The target of test [6] is Thyrotropin receptor (Homo sapiens) (UniProt P16473). Briefly: qHTS assay to identify small molecule antagonists of the thyroid stimulating hormone receptor (TSHR) signaling pathway (AID 1259385; calls by dose curve; note: nearly all actives have a fitted effect of over 20% in size). Summed up: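 TSHR-HEK293 cells (800/well) plated 18 h, then compounds with Ro20-1724 and TSH at 1.5 ng/mL final, 30 min at room temperature. cAMP quantified by HTRF (cAMP-d2/anti-cAMP-cryptate, 1 h); 15 concentrations in triplicate.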
Chain of Thyrotropin receptor (Homo sapiens) (P16473 whole entry, looked up): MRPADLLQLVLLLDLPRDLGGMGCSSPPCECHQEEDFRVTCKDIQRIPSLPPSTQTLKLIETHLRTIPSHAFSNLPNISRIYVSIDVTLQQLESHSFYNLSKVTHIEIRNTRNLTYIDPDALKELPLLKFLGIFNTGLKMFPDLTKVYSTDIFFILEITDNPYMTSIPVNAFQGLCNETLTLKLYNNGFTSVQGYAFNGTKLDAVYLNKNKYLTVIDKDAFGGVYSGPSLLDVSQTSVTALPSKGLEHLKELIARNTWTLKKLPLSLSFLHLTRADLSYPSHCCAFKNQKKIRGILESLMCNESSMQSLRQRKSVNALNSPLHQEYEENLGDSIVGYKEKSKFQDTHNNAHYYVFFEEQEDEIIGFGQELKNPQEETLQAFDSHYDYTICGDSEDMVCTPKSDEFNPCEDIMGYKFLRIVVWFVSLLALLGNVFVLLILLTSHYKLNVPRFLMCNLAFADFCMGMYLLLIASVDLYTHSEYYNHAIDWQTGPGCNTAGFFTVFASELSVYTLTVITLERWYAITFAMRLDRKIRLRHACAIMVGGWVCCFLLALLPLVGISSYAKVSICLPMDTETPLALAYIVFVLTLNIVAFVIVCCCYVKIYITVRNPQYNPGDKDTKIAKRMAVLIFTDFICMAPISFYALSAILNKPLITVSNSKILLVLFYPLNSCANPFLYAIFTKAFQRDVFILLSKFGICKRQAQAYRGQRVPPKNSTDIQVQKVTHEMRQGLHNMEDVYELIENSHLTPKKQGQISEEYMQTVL

Test [7] in a line: qHTS assay to identify small molecule agonists of the estrogen receptor alpha (ER-alpha) signaling pathway in the presence of an antagonist - cell viability counter screen (AID 1259386).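 Note: series mostly up to about 92 µM; cells exposed to compounds for 22 h at 37 °C before the viability read; nearly all actives have a fitted effect of over 30% in size.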 In a few lines: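 Fluorescent CellTiter-Fluor viability signal from VM7Luc4E2 cells, with the reagent added during the final hour of a 22hr compound exposure at 37C in the presence of 10.0nM ICI-182,780.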

Test [8] addresses Progesterone receptor (Homo sapiens) (UniProt P06401). Briefly: qHTS assay to identify small molecule agonists of the progesterone receptor (PR) signaling pathway (AID 1346784; calls by dose curve; note: nearly all actives have a fitted effect of over 30% in size). In a few lines:
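Cells (PR-UAS-bla HEK 293T, GripTite) were plated in assay medium containing 2% charcoal-stripped FBS and incubated 6 hr. Test compounds in DMSO were added for 16 hr at 37C. FRET substrate was then loaded for 2 hr at room temperature before fluorescence reading.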

Test [9] can be described thus: qHTS assay to identify small molecule antagonists of the progesterone receptor (PR) signaling pathway - cell viability counter screen (AID 1346798). Note: series mostly up to about 92 µM; nearly all actives have a fitted effect of over 50% in size. Summed up:
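Counter screen for cytotoxicity: viability of PR-UAS-bla HEK293T cells was measured with CellTiter-Glo luminescence following 16 hr compound exposure in the presence of R5020.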

A short description of test [10]: qHTS assay to identify small molecule agonists of the progesterone receptor (PR) signaling pathway - cell viability counter screen (AID 1346799; calls by dose curve; note: nearly all actives have a fitted effect of over 45% in size; note: potency is the fitted concentration of half-maximal effect). In a few lines: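 Cells (PR-UAS-bla HEK293T) are plated at 3,000/well in 2% charcoal-stripped FBS medium, rested 6 hr, dosed and incubated 16 hr at 37C. CellTiter-Glo is then added and luminescence measured after 30 min at room temperature.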

Test [11] can be described thus: qHTS assay to identify small molecule antagonists of the TGF-beta/Smad signaling pathway - cell viability counter screen (AID 1346824). Note: nearly all actives have a fitted effect of over 50% in size. In a few lines:
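SBE-bla HEK 293T cells, incubated overnight, then compound plus 0.25 ng/mL TGF-beta1 (stock added) for 5 hr at 37 C. Viability was read in the same wells by CellTiter-Glo luminescence after 30 min at room temperature.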

The nature of test [12]: qHTS assay to identify small molecule agonists of the TGF-beta/Smad signaling pathway - cell viability counter screen (AID 1346829). Note: top concentration of the series differs between compounds; nearly all actives have a fitted effect of over 45% in size. In a few lines: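 Same-well cytotoxicity: CellTiter-Glo added after the 2 hr room-temperature beta-lactamase substrate step, luminescence measured 30 min later; cells had 5 hr of compound at 37 C.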
The nature of test [13]: qHTS assay to identify small molecule agonists of the TGF-beta/Smad signaling pathway (AID 1346859; active = well fitted activation curve with a large enough effect in the signal ratio in the repeat runs, not every such curve was filed as active; the % refers to the signal ratio; note: series mostly up to about 77 µM). In a few lines:
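Reporter line: HEK 293T with stably integrated SBE-controlled beta-lactamase. Compound exposure lasts 5 hr at 37 C and 5% CO2; substrate loading follows for 2 hr at room temperature, with emission read at 460 and 530 nm.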

Test [14] in a line: Human pregnane X receptor (PXR) small molecule agonists, qHTS cell viability counter screen (AID 1346977). Note: nearly all actives have a fitted effect of over 50% in size. Summed up:
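Cytotoxicity counter screen run in the same wells as the PXR luciferase assay, using PXR-Luc HepG2 cells in charcoal-stripped serum medium. Viability: CellTiter-Fluor fluorescence after 24hr compound treatment.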

A short description of test [15]: Caspase-3/7 induction in HepG2 cells by small molecules, qHTS assay (AID 1346978). Note: nearly all actives have a fitted effect of over 15% in size. Note: potency is the fitted concentration of half-maximal effect. Summed up: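 Wild-type HepG2 cells, 2,000/well, settled 5 hr at 37 C and 5% CO2, then compound-treated for 17 hr; caspase-3/7 activity read by luminescent Caspase-Glo 3/7 after 30 min at room temperature.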
A short description of test [16]: Caspase-3/7 induction in CHO-K1 cells by small molecules, qHTS cell viability counter screen (AID 1346979). Note: nearly all actives have a fitted effect of over 35% in size. In a few lines:
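Cytotoxicity counter screen run in parallel with the caspase-3/7 assay: CHO-K1 cells, 16hr compound treatment at 37C, then CellTiter-Fluor for 1hr before fluorescence reading.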

For test [17], the target named is Thyrotropin-releasing hormone receptor (Homo sapiens) (UniProt P34981). The test can be described thus: qHTS assay to identify small molecule antagonists of the thyrotropin-releasing hormone receptor (TRHR) signaling pathway (AID 1346877; active = well fitted inhibition curve with a large enough effect in the repeat runs, not every such curve was filed as active; note: series mostly up to about 51 µM). Summed up: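 In this cell-based calcium flux format, HEK293 cells expressing TRHR received test compound for 5 min before the agonist TRH (1 nM final). Dye loading lasted 2 h at 37 °C.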
Chain of Thyrotropin-releasing hormone receptor (Homo sapiens) (P34981 whole entry, looked up): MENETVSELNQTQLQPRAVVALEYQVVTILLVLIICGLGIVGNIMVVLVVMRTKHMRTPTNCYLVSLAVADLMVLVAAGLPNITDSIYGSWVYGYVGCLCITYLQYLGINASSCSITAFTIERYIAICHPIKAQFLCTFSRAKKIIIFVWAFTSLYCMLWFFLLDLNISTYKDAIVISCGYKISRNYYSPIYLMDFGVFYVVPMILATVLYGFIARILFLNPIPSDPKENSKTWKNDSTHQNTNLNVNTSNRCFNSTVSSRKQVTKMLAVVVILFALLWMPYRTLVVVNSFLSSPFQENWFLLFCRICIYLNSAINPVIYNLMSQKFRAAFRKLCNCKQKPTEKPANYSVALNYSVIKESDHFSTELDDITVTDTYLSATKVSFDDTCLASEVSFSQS

For test [18] the target is unchanged. The test can be described thus: qHTS assay to identify small molecule agonists of the thyrotropin-releasing hormone receptor (TRHR) signaling pathway (AID 1346891; calls by dose curve; note: series mostly up to about 58 µM). Summed up:
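Cells: TRHR-Hek293, seeded and incubated 18 h. Dye loading: 2 h at 37 °C. Compound added from DMSO stock by pin tool. Read-out: kinetic calcium fluorescence over 3 min.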

The target in test [19] is Progesterone receptor (Homo sapiens) (UniProt P06401). The test can be described thus: qHTS assay to identify small molecule antagonists of the progesterone receptor (PR) signaling pathway (AID 1346795; active = well fitted inhibition curve with a large enough effect in the signal ratio in the repeat runs, not every such curve was filed as active; the % refers to the signal ratio). Summed up: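 Antagonist mode: compounds tested against 1 nM (final) promegestone stimulation in HEK293T cells expressing PR-UAS-bla reporter, 16 hr at 37C, 5% CO2; beta-lactamase activity detected via B/G FRET substrate after 2 hr at room temperature.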
Chain of Progesterone receptor (Homo sapiens) (P06401 whole entry, looked up): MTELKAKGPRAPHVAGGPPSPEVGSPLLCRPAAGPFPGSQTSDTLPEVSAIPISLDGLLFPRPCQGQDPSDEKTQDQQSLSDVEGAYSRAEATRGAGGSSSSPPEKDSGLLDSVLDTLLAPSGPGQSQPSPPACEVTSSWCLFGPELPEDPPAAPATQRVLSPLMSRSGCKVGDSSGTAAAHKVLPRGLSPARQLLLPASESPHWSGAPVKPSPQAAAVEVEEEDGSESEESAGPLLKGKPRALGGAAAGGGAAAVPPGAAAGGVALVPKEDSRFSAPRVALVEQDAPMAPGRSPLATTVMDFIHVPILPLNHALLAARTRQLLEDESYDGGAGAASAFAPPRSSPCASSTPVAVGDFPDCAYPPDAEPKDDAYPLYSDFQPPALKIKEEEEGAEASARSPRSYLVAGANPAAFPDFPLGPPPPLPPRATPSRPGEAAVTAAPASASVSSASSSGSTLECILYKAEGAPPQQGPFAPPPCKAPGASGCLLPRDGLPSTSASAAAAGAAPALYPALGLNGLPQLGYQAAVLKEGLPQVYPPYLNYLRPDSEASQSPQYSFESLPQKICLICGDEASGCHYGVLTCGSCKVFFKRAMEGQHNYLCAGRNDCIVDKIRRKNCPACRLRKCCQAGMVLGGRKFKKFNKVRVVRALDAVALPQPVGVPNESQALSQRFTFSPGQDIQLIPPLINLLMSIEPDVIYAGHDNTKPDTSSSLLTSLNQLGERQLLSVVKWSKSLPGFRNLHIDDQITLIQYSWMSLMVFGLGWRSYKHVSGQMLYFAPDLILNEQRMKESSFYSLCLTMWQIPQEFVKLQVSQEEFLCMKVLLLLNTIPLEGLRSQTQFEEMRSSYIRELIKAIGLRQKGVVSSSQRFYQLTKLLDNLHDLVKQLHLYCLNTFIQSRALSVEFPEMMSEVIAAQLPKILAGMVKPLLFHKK

Test [20] has as its target Estrogen receptor (Homo sapiens) (UniProt P03372). The test can be described thus: qHTS assay to identify small molecule agonists of the estrogen receptor alpha (ER-alpha) signaling pathway in the presence of an antagonist (AID 1259383; calls by dose curve; note: top concentration of the series differs between compounds; nearly all actives have a fitted effect of over 15% in size). Summed up: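 In VM7Luc4E2 cells, 4,000 per well, compounds at 15 concentrations were co-incubated 22hr at 37C with 10.0nM final ICI-182,780. Luminescence from the stably transfected 4×ERE-luciferase reporter was recorded 30min after ONE-Glo addition.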
% is set by controls: 0 for no effect and ±100 for the full control effect.

Chain of Estrogen receptor (Homo sapiens) (P03372 whole entry, looked up): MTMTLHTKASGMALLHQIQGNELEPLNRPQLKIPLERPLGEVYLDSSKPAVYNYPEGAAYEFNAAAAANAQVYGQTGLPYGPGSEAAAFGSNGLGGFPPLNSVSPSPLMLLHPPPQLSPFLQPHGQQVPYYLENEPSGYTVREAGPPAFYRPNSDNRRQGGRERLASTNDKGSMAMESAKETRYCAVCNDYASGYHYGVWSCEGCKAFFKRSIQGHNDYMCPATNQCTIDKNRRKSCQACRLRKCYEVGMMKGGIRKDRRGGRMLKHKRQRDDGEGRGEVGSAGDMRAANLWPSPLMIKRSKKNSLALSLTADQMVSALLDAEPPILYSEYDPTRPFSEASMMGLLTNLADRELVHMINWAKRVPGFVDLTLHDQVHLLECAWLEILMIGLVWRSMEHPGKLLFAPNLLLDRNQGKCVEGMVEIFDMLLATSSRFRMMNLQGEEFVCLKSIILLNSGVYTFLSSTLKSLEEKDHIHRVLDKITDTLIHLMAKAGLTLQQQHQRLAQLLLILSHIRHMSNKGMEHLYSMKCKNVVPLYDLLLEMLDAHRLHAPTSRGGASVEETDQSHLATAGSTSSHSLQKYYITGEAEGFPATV

`Nc1cc([N+](=O)[O-])ccc1Cl`: the Potency entry in test [1], in test [2], in test [3], in test [4], in test [5] and in test [6] was “inactive” in each case. Besides, the Potency entry in [7], in [9], in [10], in test [11], in [12] and in test [14] was “inactive” each time. Moreover, the Potency result in [15] and in [16] was “inactive” throughout. Moreover, the call in test [8] and in test [13] was inactive.
Regarding `CCC(O)CO` (stereo not given), the Potency entry in test [1], in test [2], in [3], in [4], in [5] and in test [6] was “inactive” throughout. The Potency result in test [7], in test [9], in test [10], in test [11], in test [12] and in test [17] was “inactive” each time. The Potency entry in test [18], in test [14], in test [15] and in test [16] was “inactive” in each case. In addition, the compound was called inactive in test [8] and in test [13].
Take `CCc1cccc(CC)c1`: the Potency entry in test [1], in test [2], in test [3], in [4], in test [7] and in test [19] was “inactive” throughout. Further, the Potency entry in test [9], in [10], in test [11], in test [12], in test [17] and in test [18] was “inactive” throughout. In addition, the Potency entry in test [14] and in [15] was “inactive” throughout. Besides, the call in test [8] and in test [13] was inactive.
Take `O=C(O)C[C@H](O)C[C@H](O)/C=C/c1c(C2CC2)nc2ccccc2c1-c1ccc(F)cc1`: the activity change, negative = cytotoxicity in test [1] is 0.182% [at 19 µM]; in test [7] it was 8.43% [at 19 µM]; in [12] it was 3.76% [at 15.8 µM]; in [14], -7.27% [at 19 µM]. Moreover, the Potency in [2] is 3.26 µM (active); in [10], 0.651 µM (active); in [15] it was 10.3 µM (active). Moreover, the activation is -0.267% [at 19 µM] in test [3]; -0.342% [at 19 µM] in test [20]; -0.575% [at 19 µM] in test [8]; -0.423% [at 15.8 µM] in [13]; -0.474% [at 11.8 µM] in test [18]. For the same compound, the cAMP activity change in test [5] is -3.96% [at 18.9 µM, stronger effect = higher value]. For the same compound, the activity change, negative = inhibition in test [6] is 1.31% [at 19 µM]. The viability change, negative = cytotoxic in test [11] is 0.256% [at 15.8 µM]. For the same compound, in [17], the activity, negative = inhibition was 1.91% [at 10.5 µM].
With `[Cl][Sc]([Cl])[Cl]`, the Potency entry in [1], in test [2], in test [3], in [4], in [5] and in [6] was “inactive” throughout. The Potency result in [7], in test [9], in test [11], in test [12], in [14] and in test [15] was “inactive” each time. Besides, the Potency result in test [16] was “inactive”. Moreover, the outcome in [8] and in test [13] was inactive.
Take `C=Cc1ccncc1`: the Potency result in test [1], in [2], in test [3], in test [4], in test [5] and in test [6] was “inactive” in each case. The Potency result in test [7], in [19], in [9], in test [10], in test [11] and in [12] was “inactive” throughout. In addition, the Potency entry in test [17], in test [18], in test [14], in [15] and in [16] was “inactive” in each case. The call in test [8] and in test [13] was inactive.
